In the supplement of paper PMC11732987, “Enantioselective OTUD7B fragment discovery through chemoproteomics screening and high-throughput optimisation” (Communications Chemistry, 2025):

Legend:
Assay in all cases: log2 ratio of Biotin-Ahx-Ub-VS probe labelling (fragment/DMSO); higher = less target engagement (more negative = stronger competition), active = hit call of the paper (q ≤ 0.05, log2 ratio ≤ -1)
Settings in all cases: compound concentration: 200 uM; treatment time: 3 h
USP19 = molecular target: T1, USP19 (UniProt O94966)
T1 sequence (whole entry): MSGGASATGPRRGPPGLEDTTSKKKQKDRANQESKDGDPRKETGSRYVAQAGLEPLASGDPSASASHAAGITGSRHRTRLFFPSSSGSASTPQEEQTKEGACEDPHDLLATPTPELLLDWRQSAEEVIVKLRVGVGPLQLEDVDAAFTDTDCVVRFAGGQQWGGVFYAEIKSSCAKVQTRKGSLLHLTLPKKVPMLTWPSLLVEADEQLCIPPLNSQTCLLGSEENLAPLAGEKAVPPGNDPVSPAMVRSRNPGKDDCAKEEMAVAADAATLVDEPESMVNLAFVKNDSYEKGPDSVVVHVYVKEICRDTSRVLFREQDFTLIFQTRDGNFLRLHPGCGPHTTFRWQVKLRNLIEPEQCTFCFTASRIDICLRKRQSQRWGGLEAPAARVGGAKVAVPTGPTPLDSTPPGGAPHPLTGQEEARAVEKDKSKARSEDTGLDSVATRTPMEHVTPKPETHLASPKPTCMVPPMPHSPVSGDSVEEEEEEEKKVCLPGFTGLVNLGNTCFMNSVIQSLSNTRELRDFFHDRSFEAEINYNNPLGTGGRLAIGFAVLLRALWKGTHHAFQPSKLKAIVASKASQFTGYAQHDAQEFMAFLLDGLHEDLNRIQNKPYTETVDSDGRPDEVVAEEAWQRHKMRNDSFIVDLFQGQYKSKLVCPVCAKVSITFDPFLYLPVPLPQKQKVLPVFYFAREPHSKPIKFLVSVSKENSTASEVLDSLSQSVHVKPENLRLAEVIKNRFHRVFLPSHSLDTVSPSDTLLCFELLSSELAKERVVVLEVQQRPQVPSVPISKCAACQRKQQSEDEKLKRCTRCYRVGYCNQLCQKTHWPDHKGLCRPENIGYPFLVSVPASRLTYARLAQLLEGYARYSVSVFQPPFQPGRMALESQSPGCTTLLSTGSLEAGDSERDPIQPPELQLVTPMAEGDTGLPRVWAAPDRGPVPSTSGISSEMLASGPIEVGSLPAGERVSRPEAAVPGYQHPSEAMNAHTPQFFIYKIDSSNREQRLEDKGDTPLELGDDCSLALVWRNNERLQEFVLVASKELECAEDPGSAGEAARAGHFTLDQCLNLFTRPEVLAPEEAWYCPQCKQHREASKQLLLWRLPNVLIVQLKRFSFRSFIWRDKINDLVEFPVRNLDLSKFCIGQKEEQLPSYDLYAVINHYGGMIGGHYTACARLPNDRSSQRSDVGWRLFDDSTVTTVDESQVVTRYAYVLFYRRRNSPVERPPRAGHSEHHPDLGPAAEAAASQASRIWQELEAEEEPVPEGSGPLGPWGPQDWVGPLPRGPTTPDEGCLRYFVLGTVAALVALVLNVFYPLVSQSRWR
How it was run: (§1)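 Labelled DUBs from HEK293T lysate were NeutrAvidin-enriched, digested with LysC and trypsin, and run by diaPASEF LC-MS/MS. Before that, each 495 µg sample in Tris/CHAPS/IGEPAL buffer with protease inhibitors was treated in triplicate with fragment at 200 µM or vehicle for 3 h, then with Biotin-Ahx-Ub-VS at 0.5 µM final for 1 h. Values are average log2 ratios of fragment over vehicle by unpaired t-test, based on global-median-normalised Spectronaut label-free quantities from proteins with ≥2 unique peptides.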

USP22 = molecular target: T2, USP22 (UniProt Q9UPT9)
T2 sequence (whole entry): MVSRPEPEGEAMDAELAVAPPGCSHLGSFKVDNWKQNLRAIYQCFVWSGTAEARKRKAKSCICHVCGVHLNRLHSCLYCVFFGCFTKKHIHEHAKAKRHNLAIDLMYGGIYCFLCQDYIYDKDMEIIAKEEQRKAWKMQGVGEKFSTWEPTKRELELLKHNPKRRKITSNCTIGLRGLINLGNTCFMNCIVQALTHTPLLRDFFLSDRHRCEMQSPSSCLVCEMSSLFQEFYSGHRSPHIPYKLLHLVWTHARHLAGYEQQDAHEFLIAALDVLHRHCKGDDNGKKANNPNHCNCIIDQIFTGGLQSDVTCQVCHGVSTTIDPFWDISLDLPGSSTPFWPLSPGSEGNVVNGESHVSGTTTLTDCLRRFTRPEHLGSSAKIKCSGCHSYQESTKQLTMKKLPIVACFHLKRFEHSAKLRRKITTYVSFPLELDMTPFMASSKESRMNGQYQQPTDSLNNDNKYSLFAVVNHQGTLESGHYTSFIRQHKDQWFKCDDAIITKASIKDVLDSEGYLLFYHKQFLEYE
How it was run: as §1

USP24 = USP24 (UniProt Q9UPU5)
How it was run: as §1

USP25 = molecular target: T3, USP25 (UniProt Q9UHP3)
T3 sequence (whole entry): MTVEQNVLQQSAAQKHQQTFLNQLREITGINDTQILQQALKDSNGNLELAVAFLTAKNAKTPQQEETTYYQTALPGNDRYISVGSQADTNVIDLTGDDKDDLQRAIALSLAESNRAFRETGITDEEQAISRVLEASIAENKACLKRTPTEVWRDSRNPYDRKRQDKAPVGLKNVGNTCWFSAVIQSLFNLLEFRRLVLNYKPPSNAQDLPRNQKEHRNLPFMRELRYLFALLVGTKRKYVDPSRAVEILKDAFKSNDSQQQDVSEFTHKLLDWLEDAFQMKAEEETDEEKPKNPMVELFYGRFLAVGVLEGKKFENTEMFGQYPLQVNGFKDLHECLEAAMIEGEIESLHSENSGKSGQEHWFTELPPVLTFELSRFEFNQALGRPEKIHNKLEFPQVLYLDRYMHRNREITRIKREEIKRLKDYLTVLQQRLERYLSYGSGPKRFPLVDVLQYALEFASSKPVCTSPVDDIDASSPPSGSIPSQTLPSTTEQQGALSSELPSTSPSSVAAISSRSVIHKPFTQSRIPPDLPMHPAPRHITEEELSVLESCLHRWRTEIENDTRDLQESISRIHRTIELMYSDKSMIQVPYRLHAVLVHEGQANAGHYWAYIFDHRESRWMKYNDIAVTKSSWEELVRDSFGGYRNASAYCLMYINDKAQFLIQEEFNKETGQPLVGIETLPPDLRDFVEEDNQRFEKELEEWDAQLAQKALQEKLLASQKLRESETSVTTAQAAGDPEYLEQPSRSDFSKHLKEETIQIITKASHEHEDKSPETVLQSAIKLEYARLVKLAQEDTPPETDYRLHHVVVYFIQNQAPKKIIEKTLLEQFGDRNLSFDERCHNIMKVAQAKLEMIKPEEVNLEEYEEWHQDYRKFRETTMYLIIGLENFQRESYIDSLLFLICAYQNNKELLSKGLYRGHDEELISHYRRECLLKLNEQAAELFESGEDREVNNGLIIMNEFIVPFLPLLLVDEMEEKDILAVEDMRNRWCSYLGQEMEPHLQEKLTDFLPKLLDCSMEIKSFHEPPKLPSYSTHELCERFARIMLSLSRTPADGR
How it was run: as §1

USP28 = molecular target: T4, USP28 (UniProt Q96RU2)
T4 sequence (whole entry): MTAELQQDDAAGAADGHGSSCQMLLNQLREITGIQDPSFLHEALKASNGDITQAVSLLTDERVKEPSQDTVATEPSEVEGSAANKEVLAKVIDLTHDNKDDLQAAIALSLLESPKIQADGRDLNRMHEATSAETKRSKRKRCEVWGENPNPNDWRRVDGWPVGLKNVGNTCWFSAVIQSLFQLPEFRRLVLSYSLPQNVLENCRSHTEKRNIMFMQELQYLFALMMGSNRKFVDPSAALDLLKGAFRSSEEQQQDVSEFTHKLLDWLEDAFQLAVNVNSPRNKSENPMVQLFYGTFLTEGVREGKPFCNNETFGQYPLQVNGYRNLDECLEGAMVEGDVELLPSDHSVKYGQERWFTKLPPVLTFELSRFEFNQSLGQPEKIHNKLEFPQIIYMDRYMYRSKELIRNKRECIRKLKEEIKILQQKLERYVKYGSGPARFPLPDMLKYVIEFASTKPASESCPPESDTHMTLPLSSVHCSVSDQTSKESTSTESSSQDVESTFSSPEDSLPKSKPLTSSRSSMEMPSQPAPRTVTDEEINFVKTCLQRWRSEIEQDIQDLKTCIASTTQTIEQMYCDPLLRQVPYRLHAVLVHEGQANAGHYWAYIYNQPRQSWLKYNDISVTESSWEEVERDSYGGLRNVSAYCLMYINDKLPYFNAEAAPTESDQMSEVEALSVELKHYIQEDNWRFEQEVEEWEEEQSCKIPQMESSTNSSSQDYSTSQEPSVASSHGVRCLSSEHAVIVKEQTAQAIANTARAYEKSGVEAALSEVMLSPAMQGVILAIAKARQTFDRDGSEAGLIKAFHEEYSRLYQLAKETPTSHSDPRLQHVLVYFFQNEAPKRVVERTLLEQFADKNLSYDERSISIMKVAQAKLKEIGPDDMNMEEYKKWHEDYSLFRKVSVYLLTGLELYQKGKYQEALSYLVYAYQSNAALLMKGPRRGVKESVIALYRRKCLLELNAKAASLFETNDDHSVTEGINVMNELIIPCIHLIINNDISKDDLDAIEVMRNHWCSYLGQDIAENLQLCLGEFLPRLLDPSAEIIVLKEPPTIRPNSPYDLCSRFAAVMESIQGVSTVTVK
How it was run: as §1

Measured: log2 ratio of Biotin-Ahx-Ub-VS probe labelling

USP24, sequence (Q9UPU5 whole entry): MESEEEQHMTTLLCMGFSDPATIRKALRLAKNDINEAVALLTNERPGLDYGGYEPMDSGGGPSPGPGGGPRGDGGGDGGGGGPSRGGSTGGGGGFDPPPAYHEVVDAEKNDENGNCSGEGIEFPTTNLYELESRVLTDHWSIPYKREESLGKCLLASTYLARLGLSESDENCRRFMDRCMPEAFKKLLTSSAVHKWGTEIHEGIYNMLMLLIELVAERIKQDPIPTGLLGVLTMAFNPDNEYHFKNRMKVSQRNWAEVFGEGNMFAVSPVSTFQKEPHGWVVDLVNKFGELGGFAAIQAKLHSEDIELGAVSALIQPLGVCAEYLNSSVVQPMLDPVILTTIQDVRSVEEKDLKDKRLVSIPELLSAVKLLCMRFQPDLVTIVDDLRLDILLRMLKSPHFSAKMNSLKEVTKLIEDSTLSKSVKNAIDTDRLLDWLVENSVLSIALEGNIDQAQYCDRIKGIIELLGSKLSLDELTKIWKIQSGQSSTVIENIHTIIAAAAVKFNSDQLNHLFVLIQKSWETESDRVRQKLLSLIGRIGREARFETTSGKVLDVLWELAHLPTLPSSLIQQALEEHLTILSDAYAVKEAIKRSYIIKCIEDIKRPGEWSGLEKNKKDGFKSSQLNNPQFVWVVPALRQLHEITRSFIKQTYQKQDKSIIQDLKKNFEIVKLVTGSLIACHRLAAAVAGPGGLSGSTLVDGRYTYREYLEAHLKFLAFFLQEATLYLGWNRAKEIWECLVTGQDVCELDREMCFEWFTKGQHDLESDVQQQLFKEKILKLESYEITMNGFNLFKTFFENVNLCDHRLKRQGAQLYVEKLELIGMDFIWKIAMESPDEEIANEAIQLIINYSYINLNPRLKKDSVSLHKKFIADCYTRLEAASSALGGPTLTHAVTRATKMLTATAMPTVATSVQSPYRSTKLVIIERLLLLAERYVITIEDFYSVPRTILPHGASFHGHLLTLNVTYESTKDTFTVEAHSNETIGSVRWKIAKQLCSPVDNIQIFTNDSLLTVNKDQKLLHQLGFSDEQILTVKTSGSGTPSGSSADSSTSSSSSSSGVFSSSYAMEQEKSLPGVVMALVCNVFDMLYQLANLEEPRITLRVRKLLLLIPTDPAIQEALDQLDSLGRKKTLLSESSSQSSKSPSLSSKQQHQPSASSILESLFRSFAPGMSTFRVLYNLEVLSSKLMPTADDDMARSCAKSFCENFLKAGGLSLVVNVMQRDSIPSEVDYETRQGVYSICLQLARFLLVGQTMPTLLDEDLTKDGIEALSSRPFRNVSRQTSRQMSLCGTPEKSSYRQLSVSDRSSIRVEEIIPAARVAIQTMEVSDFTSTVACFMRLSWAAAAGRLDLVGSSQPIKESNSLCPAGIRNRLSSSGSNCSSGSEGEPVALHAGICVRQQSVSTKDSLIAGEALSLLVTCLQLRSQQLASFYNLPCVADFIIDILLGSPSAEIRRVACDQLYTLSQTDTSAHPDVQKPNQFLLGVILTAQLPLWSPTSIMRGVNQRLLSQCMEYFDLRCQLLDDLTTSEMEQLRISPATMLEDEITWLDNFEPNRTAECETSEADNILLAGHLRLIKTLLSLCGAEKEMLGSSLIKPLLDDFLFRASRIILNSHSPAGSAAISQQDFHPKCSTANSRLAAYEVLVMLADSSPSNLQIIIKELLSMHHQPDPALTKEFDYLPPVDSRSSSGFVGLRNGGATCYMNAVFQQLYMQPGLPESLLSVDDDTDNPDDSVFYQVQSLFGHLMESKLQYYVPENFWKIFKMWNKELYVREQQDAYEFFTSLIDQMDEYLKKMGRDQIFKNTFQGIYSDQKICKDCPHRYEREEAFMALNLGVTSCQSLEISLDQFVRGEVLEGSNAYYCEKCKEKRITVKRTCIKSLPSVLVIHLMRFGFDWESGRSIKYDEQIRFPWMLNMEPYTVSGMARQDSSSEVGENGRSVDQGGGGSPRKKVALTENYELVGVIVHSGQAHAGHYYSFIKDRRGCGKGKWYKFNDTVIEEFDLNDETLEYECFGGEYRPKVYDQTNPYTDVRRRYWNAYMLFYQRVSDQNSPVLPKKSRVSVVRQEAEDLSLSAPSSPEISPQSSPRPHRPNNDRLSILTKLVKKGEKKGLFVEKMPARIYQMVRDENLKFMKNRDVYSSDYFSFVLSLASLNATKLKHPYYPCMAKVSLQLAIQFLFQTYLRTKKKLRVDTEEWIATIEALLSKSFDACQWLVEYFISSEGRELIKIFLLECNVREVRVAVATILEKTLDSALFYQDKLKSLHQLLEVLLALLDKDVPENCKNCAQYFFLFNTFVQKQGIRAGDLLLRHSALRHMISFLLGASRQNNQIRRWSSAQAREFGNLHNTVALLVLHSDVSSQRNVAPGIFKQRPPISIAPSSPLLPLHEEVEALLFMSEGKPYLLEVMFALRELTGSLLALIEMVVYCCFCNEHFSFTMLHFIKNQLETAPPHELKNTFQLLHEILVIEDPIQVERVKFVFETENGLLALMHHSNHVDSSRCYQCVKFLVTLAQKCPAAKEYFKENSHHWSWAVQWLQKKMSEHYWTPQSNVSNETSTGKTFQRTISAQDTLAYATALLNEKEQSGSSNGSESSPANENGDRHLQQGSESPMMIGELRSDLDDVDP

Cl.O=C(CCl)N1CC(c2ccc(Br)cn2)C1
inactive: USP19 -0.658 | USP22 -0.346 | USP24 -0.76 | USP25 -0.491 | USP28 -0.738
